HT1080NT lethal: qHTS for induction of synthetic lethality in tumor cells producing 2HG: qHTS for the HT-1080-NT fibrosarcoma cell line. HT-1080-NT fibrosarcoma viability, CellTiter-Glo ATP luminescence, 48 h. Potency, µM (titrated, usually from 46.1 µM), most hits filed as cytotoxic. 360,000 tested, 1.6% active;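 also: NT is the 2HG producing partner of a matched IDH1 knockdown line; nearly all actives have a fitted effect of over 55% in size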
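Viability by CellTiter-Glo luminescence after 48 h compound exposure at 37C of HT-1080-NT cells (750/well, RPMI, 5% FBS). % activity scaled between DMSO wells and medium-only wells, then curve-fitted and categorized by curve class.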
HT1080 IDH1KD tx: qHTS for induction of synthetic lethality in tumor cells producing 2HG: qHTS for the HT-1080-IDH1KD cell line | HT-1080 IDH1 knockdown viability, ATP luminescence, 48 h | 360,000 tested, 2% active | Potency, µM (titrated, usually from 46.1 µM), actives largely listed as cytotoxic | AID 686971, 2013
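Knockdown cells (IDH1KD HT-1080) received compounds 2 h after plating at 750 cells/well and were kept 48 h at 37 °C in 5% FBS RPMI. A CellTiter-Glo luminescence read gave % activity for curve fitting.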
KB-V1 cytotox: qHTS assay for MDR1-selective chemotherapeutics: Primary screen using the drug-selected MDR subline cells KB-V1; KB-V1 MDR cells viability, CellTiter-Glo, 72 h; Potency, µM (titrated, usually from 46.1 µM), usual class: cytotoxic; 400,000 tested, 3.4% active; also: nearly all actives have a fitted effect of over 60% in size
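KB-V1 MDR subline cells in DMEM (phenol-red free, 10% FBS) exposed to compounds in qHTS concentration series for 72 h at 37 degrees C. Viability read by CellTiter-Glo luminescence; concentration-effect curves fitted after normalization and correction.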
KB-3-1 cytotox: qHTS assay for MDR1-selective chemotherapeutics: Primary screen using the parental adenocarcinoma cell KB-3-1; 400,000 tested, 1.4% active; Potency, µM (titrated, usually from 46.1 µM), usual class: cytotoxic; KB-3-1 viability, CellTiter-Glo ATP luminescence, 72 h; AID 1347075, 2019; also: nearly all actives have a fitted effect of over 60% in size
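Cytotoxicity measured as CellTiter-Glo luminescence after 72 h at 37 C. Compound titrations were pinned onto drug-naive KB-3-1 parental adenocarcinoma cells grown in DMEM with 10% FBS, and normalized data fitted to concentration-response curves.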
A number is an active result; i = inactive; ? = inconclusive; nt = no result given; [ ] = remark or other dose. Shown are actives, neighbours in structure and some others; about 5.7% of the full set was active somewhere. Calls follow the shape of the dose curve; as a rule, active = well fitted curve in the direction sought with a large enough effect; inconclusive = small, poorly fitted or top-dose-only effect, or another doubt; inactive = no such curve, though single readings can be large; an effect the other way counts as inactive or inconclusive.

SMILES	HT1080NT lethal	HT1080 IDH1KD tx	KB-V1 cytotox	KB-3-1 cytotox
Cc1ccc(N/C(=N/S(=O)(=O)c2cccs2)c2ccccc2)c(C)c1	?	i	9.2µM	?
O=C(c1ccc(Cn2c(=O)[nH]c3ccccc3c2=O)cc1)N1CCN(c2ccc(Cl)cc2)CC1	?	?	20.6µM	?
CCc1ccc(C(=O)c2cn(CC(=O)NCCc3ccccc3)c3nc(C)ccc3c2=O)cc1	nt	nt	i	i
COc1ccc([N+](=O)[O-])cc1NC(=S)NC(NC(=O)C(c1ccccc1)c1ccccc1)C(Cl)(Cl)Cl (stereo not drawn)	?	5.8µM	i	?
CCC(=O)N1c2ccccc2CC1C(=O)NCc1ccc(CC)cc1 (stereo not drawn)	nt	nt	i	i
COc1ccc(S(=O)(=O)N2CCC(C(=O)Nc3ccc(Oc4ccccc4)cc3)CC2)cc1OC	nt	nt	i	i
COc1ccc(Nc2cc(C)c3cc(NC(=O)c4ccccc4Cl)ccc3n2)cc1	nt	nt	18.4µM	i
CC(=O)c1cc2ccccc2c2ccccc12	nt	nt	i	i
Cc1cc2nn(-c3ccccc3)nc2cc1NC(=O)COc1ccc(Cl)cc1	nt	nt	i	i
C=C1C=C(C(F)F)n2ncc(C(=O)N3CCCCC3)c2N1	nt	nt	i	?
Cc1cc(-c2ccc(S(=O)(=O)N3CCN(c4ccc(Cl)cc4)CC3)s2)on1	nt	nt	?	i
CCCCNc1cc(C)nc(NCc2ccccc2)n1	25.9µM	23.1µM	5.8µM	6.51µM
Cc1ccc(NC(=O)c2cc3c(=O)n(Cc4cccnc4)ccc3nc2C)cc1F	nt	nt	i	i
Cc1ccc(CNC(=O)Cc2ccc(Br)cc2)cc1	23.1µM	8.2µM	?	?
CCN1CCN(c2nc(NCCO)c3ccccc3n2)CC1	i	i	i	i
Cc1ccc(NC(=O)CSc2nc(-c3ccco3)nc3cc(=O)[nH]n23)cc1	nt	nt	?	i
CCOc1cc(C)c(S(=O)(=O)NC2CCCCC2)cc1C	i	i[9.24 µM]	?	?
CN(C(=O)Cn1cc(S(=O)(=O)N2CCN(c3ccccc3F)CC2)c2ccccc2c1=O)c1ccc(Cl)cc1	nt	nt	i	i
COc1ccc(CNC(=O)CCc2c(C)nc3nc(CNC(=O)OC(C)(C)C)nn3c2C)cc1	nt	nt	?	i
O=C(Nc1ccccc1)C1C2CCC3C(CCC21)C3(Cl)Cl (stereo not drawn)	i	i	i	i
CCOc1ccc(C(CCc2ccccc2)NC(=O)c2ccccc2)cc1OCC (stereo not drawn)	i	?	9.2µM	i
Cc1ccc(S(=O)(=O)NCCC(=O)N2CCN(Cc3ccccc3)CC2)cc1	i	i	?	i
CCc1cccc(NC(=O)CSc2nc3ccsc3c(=O)n2CC)c1	nt	nt	i	?
COc1ccc(CNC(=O)c2cc3c(=O)n(C)c4ccccc4c3n2C)c(OC)c1	nt	nt	i	i
O=C(Nc1cccc(NC(=O)c2cccs2)c1)c1ccc([N+](=O)[O-])o1	10µM	23µM	?	16µM
SMILES	HT1080NT lethal	HT1080 IDH1KD tx	KB-V1 cytotox	KB-3-1 cytotox
COc1ccc(CN2CC[C@H]3C=CC[C@@H](C(=O)Nc4ccc(Cl)cc4Cl)[C@H]3C2=O)cc1OC	nt	nt	?	i
CC(C)Oc1ccc(CNC(=O)C2CCCN(S(=O)(=O)c3ccc4c(ccn4C)c3)C2)cc1 (stereo not drawn)	nt	nt	i	?
Cn1c(=O)[nH]c(=O)c2c1nc([N+](=O)[O-])n2Cc1ccccc1	2.6µM	3.3µM	?	?
OC[C@@H]1[C@@H](c2ccccc2)C(c2ccccc2)=NN1c1ccccc1	i	i	i	i
CN1CCN(C(=O)c2ccc3c(c2)N(Cc2ccc(Cl)cc2)C(=O)c2ccccc2S3(=O)=O)CC1	nt	nt	i	i
CCOC(=O)c1c(C)[nH]c(-c2csc(N)n2)c1C	6.51µM	4.61µM	i	?
CC1C(=O)Nc2ccccc2N1C(=O)c1ccc(O)cc1 (stereo not drawn)	i	i	i	i
Cc1cc(/C=C(\C#N)C(=O)Nc2ccccc2)c(C)n1-c1ccc(F)cc1	nt	nt	i	i
Cc1nnc(SCC(=O)Nc2cccc(S(=O)(=O)N3CCCC3)c2)n1C1CC1	i	i	i	i
COc1ccc(NC(=O)CSc2nnc(-c3cccs3)n2-c2ccccc2)cc1	23.1µM	?	i	i
Cc1cc(NC(=O)c2cc3n(n2)C(C(F)(F)F)CC(c2ccc(Cl)c(Cl)c2)N3)no1 (stereo not drawn)	i	i	i	i
O=c1[nH]c(=O)n(CCOc2ccc(Cl)cc2)cc1Br	i	i	i	i
Cn1c(CCN2CCOCC2)nc2cc(NC(=O)COc3ccccc3)ccc21	i	i	i	i
O=C(NC1CCCC1)c1c[nH]c2ccc(S(=O)(=O)Nc3cccc(C(F)(F)F)c3)cc2c1=O	nt	nt	i	i
C=C(C)c1cccc(C(C)(C)NC(=O)Nc2ccccc2OCC)c1	i	i	i	i
CCS(=O)(=O)N(CC(=O)Nc1cccc2ccccc12)c1ccc(OC)cc1	i	i	13µM	i
O=[N+]([O-])c1ccc(Sc2nnnn2-c2ccccc2)nc1	16.4µM	20.6µM	?	?
CC(=O)Nc1ccc(S(=O)(=O)N2c3ccccc3C(C)=CC2(C)C)cc1	1.3µM	0.92µM	?	3.3µM
O=c1[nH]c2ccc(Cl)cc2c(-c2ccccc2)c1N1CCN(CCO)CC1	11.2µM	?	i	i
CCc1nnc(NC(=O)c2ccc(COc3ccccc3)o2)s1	?	i	15µM	i
COC(=O)CNC(c1ccccc1)c1cc(Br)ccc1NS(=O)(=O)c1ccc(C)cc1 (stereo not drawn)	i	i	5.8µM	i
O=C(OCC(=O)C12CC3CC(CC(C3)C1)C2)c1ccc(O)cc1O	13µM	18.4µM	i	i
CCOC(=O)c1ccc(S(=O)(=O)Nc2ccc3cn[nH]c3c2)cc1	i	i	18.4µM	?
CC(NC(=O)c1ccnc(C(C)(C)C)c1)c1ccccc1 (stereo not drawn)	i	i	18.4µM	?
C=CCn1c(=O)[nH]c2cc(C(=O)N3CCN(c4cccc(Cl)c4)CC3)ccc2c1=O	i	i	11.6µM	?
SMILES	HT1080NT lethal	HT1080 IDH1KD tx	KB-V1 cytotox	KB-3-1 cytotox
CCCCC(CC)CNC(=O)CCCc1nnc2n(CCC)c(=O)c3sccc3n12 (stereo not drawn)	nt	nt	i	i
Cn1c(=O)c(C(=O)NNC(=O)c2ccccc2F)c(O)c2ccccc21	i	?	?	?
Cc1ccc(-n2nc3c(c2NC(=O)c2cccs2)CS(=O)(=O)C3)c(C)c1	i	i	i	i
CCOc1ccccc1NC(=O)C(C)n1nnc2sc3c(c2c1=O)CCCC3 (stereo not drawn)	nt	nt	i	i
CC(=O)N1c2ccccc2CC1C(=O)NCc1cccc(Cl)c1 (stereo not drawn)	nt	nt	i	i
Cc1cccc(NC(=O)CSc2nnc(CNC(=O)c3c(F)cccc3Cl)o2)c1C	nt	nt	?	i

Assay outcomes (PubChem BioAssay)
